# Experimental data: article PMC12136788
# Residue numbers refer to the chain shown, from its start. The full ranking holds about 24,000 sequences; the median of “enrichment r” is about 0.99, and the highest 2% start at about 3.7. This is one part of a sample in which the highest values are shown more often than they occur.
# T1: UNK ZnF1-3 (human, UniProt Q9C0B0 31-174)
# T1 sequence: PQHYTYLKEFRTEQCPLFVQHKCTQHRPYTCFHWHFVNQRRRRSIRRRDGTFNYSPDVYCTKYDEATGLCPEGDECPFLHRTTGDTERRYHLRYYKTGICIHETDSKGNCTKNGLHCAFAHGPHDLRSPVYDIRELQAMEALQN
# B1: 154963464_154963584_1656_3pUTR_ENSMUSG00000042751_ENSMUST00000043313|mouse|control|control (ssRNA)
# RNA: GGGAGUUCUACAGUCCGACGAUCCUGGUUGGCAGAGAACCCACUCAAUGCUACUGGUCAGACACACAGCAUCAAGACCACGAUCAUCUGAAACCAGGGACUCAAAUUCUGAGAAACCCUACUCUUCCCAGACUUAUGUACCAGCAACAGAGGAUUGAGCAUCA
# B2: chr8:145151508:145151509:+_ENSG00000179091_ENST00000318911|hu_hu|FALSE|FALSE (ssRNA)
# RNA: GGGAGUUCUACAGUCCGACGAUCACCUUCCCGCAGUGACACCCCGGUGGGUGGCUCGCAGUAGCCCGUGAGCAGGGAGAAGACGUAGUCCUCACCACCAUGCCUAGCUCGCACGAUGUAGCUGAGGUCAGGGGGCAAUGCUCCCAACAGAGGAUUGAGCAUCA
# B3: 35238635_35241177_7885_CDS_ENSMUSG00000029104_ENSMUST00000080036|mouse|control|control (ssRNA)
# RNA: GGGAGUUCUACAGUCCGACGAUCCUGGCCCAGCUUGUAGCUCAUGUUGCCUGGCUCCCGCUCUGGGUUGAUCUGCAGCAGCAGCUUGUCAUGGCUGAUAAGAGCACCUGUAGUAGCUGGUAACAGAGAAGGGACAGGAUCCCACAACAGAGGAUUGAGCAUCA
# B4: chr8:13020401:13020402:+_ENSMUSG00000031442_ENSMUST00000123811|mus_hu|FALSE|FALSE (ssRNA)
# RNA: GGGAGUUCUACAGUCCGACGAUCUGAUUCCGCACCCUGGAGGUCUGGCCAGUGACGGCUACAAGCCGCUGGGAGGGUAGCGUGAGGGGAAUGCAGCCACGCCUGCCUCCACUGUGCUGGGGCUGGGAACCGUGAGGCUGUGAGCAACAGAGGAUUGAGCAUCA
# B5: chr9:4385736:4385737:+_ENSMUSG00000041124_ENSMUST00000047173|mus_hu|FALSE|FALSE (ssRNA)
# RNA: GGGAGUUCUACAGUCCGACGAUCAUAUUUUGGGUUGGAAAAUUCUUUACUGAGUGUGGGGGGGUGUUGAGGAGGUAUGCAUUGCACAGUAGCAACCUUUUCCCCACCCCAGUUUUGACAACCCAACAUGUCUCCAGACAUCACCAACAGAGGAUUGAGCAUCA
# B6: chr2:27535424:27535425:-_ENSG00000115204_ENST00000380044|hu_mus|FALSE|FALSE (ssRNA)
# RNA: GGGAGUUCUACAGUCCGACGAUCUUUGGCCCAAUUGUCCUGGGCUGACAUUCCAUUGAGUAUCCCGACCAGUGGGAGAAAGCAGCCUAGGAAACAUGGGGCAAAGCCCCCCUGAUCUAACAACAUCUUCUUCAGUGCAUGCACCAACAGAGGAUUGAGCAUCA
# B7: chr2:17897474:17897475:-_ENSG00000163029_ENST00000351948|hu_mus|FALSE|FALSE (ssRNA)
# RNA: GGGAGUUCUACAGUCCGACGAUCUAUUGCUUCCAGAAGAGCUGGAACAUGAGGACCAAAUCUUUUUAGUCGAUCAGUUUUACUAUCUUUCAGUUCUUUCAAUUGUCUCUGAUUAUAGUUGAGUGCAUGUCUCACUUCUAUAUCCAACAGAGGAUUGAGCAUCA
# B8: 8890394_8891644_3383_CDS_ENSG00000134313_ENST00000427284|human|control|control (ssRNA)
# RNA: GGGAGUUCUACAGUCCGACGAUCACCCUCAUGUAGAGGGAGCGGGGGGUACGCCAGUCCUCCAAUACUGAUCUGCUCUCUGGCAGCACGAACAUCUGCAAUAAUUUCCCGUAGUUUGGGAUCUAGGUUUACAGUGCAUGGCAACAACAGAGGAUUGAGCAUCA
# B9: chr4:2840174:2840175:+_ENSG00000087266_ENST00000503393|hu_hu|motif|central (ssRNA)
# RNA: GGGAGUUCUACAGUCCGACGAUCGAACUACGAUACAGCCAAACAAUGGAAGUUUUUAGCAAUGAACAUGCACAAACGGUACGGCGCACAGCAACAUGAAUAAAUCUCACAGACAUAAUAACGAGCCAAAGAAGCCAGCUGCCACAACAGAGGAUUGAGCAUCA
# B10: chr17:56552419:56552420:-_ENSMUSG00000013236_ENSMUST00000086828|mus_mus|mus_mus_mus_hu_False|38_48 (ssRNA)
# RNA: GGGAGUUCUACAGUCCGACGAUCAAAAAAUACACUAUUUAAAAAAAAUGAAAUGUCACGGGAUACAGUUACACUGAGAGUUUUAAAAAAAAAUAAGAAAAAAAAUGCAGCCCAGUGUCCCCAGGCUGCAGAGCGGGGAGGAGCCAACAGAGGAUUGAGCAUCA
# B11: chr17:56552419:56552420:-_ENSMUSG00000013236_ENSMUST00000086828|mus_mus|mus_mus_mus_hu_False|28_38 (ssRNA)
# RNA: B10 RNA with A88G, A92G, U93C, A94U, A95G, C107U, A108U, C112A, G114A, U115A
# B12: chr17:56552419:56552420:-_ENSMUSG00000013236_ENSMUST00000086828|mus_mus|mus_mus_mus_hu_False|8_38 (ssRNA)
# RNA: GGGAGUUCUACAGUCCGACGAUCAAAAAAUACACUAUUUAAAAAAAAUGAAAUGUCACGGGAUACAGUUACACUGAGAGUUUUAAAAGAAAGCUGGAAAAAAAAUGCAGCCCAGUGUCCCCAGGCUGAGUGCGGAAGAGGAGCCAACAGAGGAUUGAGCAUCA
# B13: chr17:56552419:56552420:-_ENSMUSG00000013236_ENSMUST00000086828|mus_mus|mus_mus_mus_hu_False|18_38 (ssRNA)
# RNA: GGGAGUUCUACAGUCCGACGAUCAAAAAAUACACUAUUUAAAAAAAAUGAAAUGUCACGGGAUACAGUUACACUGAGAGUUUUAAAAGAAAGCUGGAAAAAAAAUGCAGCCCAGUGGCAGGCAGGGGCAGAGCGGGGAGGAGCCAACAGAGGAUUGAGCAUCA
# B14: chr2:61719535:61719536:-_ENSG00000082898_ENST00000401558|hu_mus|FALSE|FALSE (ssRNA)
# RNA: GGGAGUUCUACAGUCCGACGAUCGUUUACUACUGUCUUCAAAAAUUUCCAGUGUGCUCUCAAAAAUCUUGGGUAUUGACCUACUAUGUACAUGAUAUUCGAUGCAAUAAUAGCUUUAUUAUCUUUGCCUCUUUUCUGCUCACACAACAGAGGAUUGAGCAUCA
# B15: chr2:48026839:48026840:+_ENSG00000116062_ENST00000540021|hu_hu|hu_hu_hu_mus_False|38_78 (ssRNA)
# RNA: GGGAGUUCUACAGUCCGACGAUCAUAGUGAGCCACUAGCGUCCUAAAUCUGGAACAAUGGCGAUCAUCCGAAAACUGGCCGAUGAAAAACUUGCCCAGUGAAGUAUCCACAAAGCAAACACCAUACACACGAGUGUGACCAGACAACAGAGGAUUGAGCAUCA
# B16: chr1:180251914:180251915:+_ENSMUSG00000026500_ENSMUST00000027781|mus_hu|FALSE|FALSE (ssRNA)
# RNA: GGGAGUUCUACAGUCCGACGAUCAGAUCCUAAUGAACCAUACAAUAUUGAAUGCCGGGCGCAGGGAGUAUUUUCAACAUCUAAAAAUCCUAGGAGCUUAAGGGACUUCCAAUAUGAUAAAUGUAACGACGUACAAGAUGCCUUCAACAGAGGAUUGAGCAUCA
# B17: 106713800_106713920_1116_CDS_ENSMUSG00000018363_ENSMUST00000103067|mouse|control|control (ssRNA)
# RNA: GGGAGUUCUACAGUCCGACGAUCCCUGCUCAUGUAAUUUCUAUGUCGCUGGGACCUGACUCUUCUCUCUGCUAGUCUGGGGUCUGAAGAAUGUCCACACGUUGCACCAUUUGUUCCAGUAAUUGGAGUAUUCUCAUCCACAAACAACAGAGGAUUGAGCAUCA
# B18: chr2:48035047:48035048:-_ENSG00000138081_ENST00000403359|hu_hu|motif|central (ssRNA)
# RNA: GGGAGUUCUACAGUCCGACGAUCACAAAAUUGCAGCUUAUUUUCUUCACUUCUGUCCCUUCAAGUCUUUACACAGUAAUGCGGAAACACCCAGCUUUGAGAUCCUGAGUCAAUAUAUUGCCACUUUCUUUUUGGUAGCUUGAGCAACAGAGGAUUGAGCAUCA
# B19: chr7:72441615:72441616:-_ENSMUSG00000030516_ENSMUST00000102592|mus_hu|FALSE|FALSE (ssRNA)
# RNA: GGGAGUUCUACAGUCCGACGAUCAAAAUUUUCAAAUGCAUAGCCAGAAAGAACAGAAAACCACCACUGCCCCUUGUCAAAAAAAAAAAAAAAGAAAAGAAAAGAAAAGAAAAAAAUAUCCCCAAAUCACACCACUAUUUUCUUCAACAGAGGAUUGAGCAUCA
# B20: chr17:56552419:56552420:-_ENSMUSG00000013236_ENSMUST00000086828|mus_mus|mus_mus_mus_hu_False|38_58 (ssRNA)
# RNA: B10 RNA with G77C, G79C, U81A, A88G, A92G, U93C, A94U, A95G
# B21: 173052199_173052319_2237_3pUTR_ENSMUSG00000038400_ENSMUST00000036248|mouse|control|control (ssRNA)
# RNA: GGGAGUUCUACAGUCCGACGAUCCUGUAUCCACCUGGCACCAAAUUCGGGGACUGCUUUGGCUUUGGGGAUGCACCUUGCCCCCAAACACUGAACCUUCAUAGUUUUUGUGUUUUAAAGAGGAAGAAAAAAAAAAAAACUAAGCAACAGAGGAUUGAGCAUCA
# B22: 14336767_14358337_2061_CDS_ENSG00000038382_ENST00000344204|human|control|control (ssRNA)
# RNA: GGGAGUUCUACAGUCCGACGAUCAUACACGUCGUCCAGCAGCUCCUUCUGCAGCUCCUCCAGCCACGUCCACAGCUCUUUCACAUGGGUGUGAAAGGACACUGACAUGUCCAGUAGGAUCUUUCGCUGCUCAACACGCCGAACCAACAGAGGAUUGAGCAUCA
# Molecular target: T1, UNK ZnF1-3
# Experiment: nsRBNS (natural sequence RNA bind-n-seq); RBNS binding buffer (assumed for nsRBNS): 25 mM Tris pH 7.5, 150 mM KCl, 3 mM MgCl2, 0.01% Triton X-100, 500 ug/ml BSA, 20 U/ml SUPERase-In, 4 C; UNK is unkempt and MSI1 is Musashi-1; names of the RNAs are library labels; protein concentration not given here; high values mean tight binding
row,Binder,binding signal [enrichment R]
1,B1,1.29
2,B2,1.01
3,B3,1.21
4,B4,1.36
5,B5,0.462
6,B6,0.82
7,B7,0.468
8,B8,0.796
9,B9,2.12
10,B10,12.3
11,B11,5.83
12,B12,6.02
13,B13,5.96
14,B14,0.747
15,B15,1.33
16,B16,1.57
17,B17,0.982
18,B18,0.585
19,B19,5.91
20,B20,9.74
21,B21,2.34
22,B22,0.394
